M1 antag = human M1 muscarinic receptor antagonists, primary screen, CHO-K1 cells, Fluo-8 calcium fluorescence, 1536-well. CHO-K1 hM1, ACh EC80 antagonist. 360,000 compounds, 1.3% hits. inhibition, % at 3 µM. Muscarinic acetylcholine receptor M1 (Homo sapiens), P11229. AID 588852, 2011;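 active = percent inhibition above its own plate's cutoff, namely the mean of that plate's compound wells plus 3 SD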;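 note: peak over basal fluorescence ratio during 140 s after agonist addition; 0% = ACh EC80 plus DMSO and 100% = DMSO alone without agonist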
Target sequence (P11229 whole entry, looked up): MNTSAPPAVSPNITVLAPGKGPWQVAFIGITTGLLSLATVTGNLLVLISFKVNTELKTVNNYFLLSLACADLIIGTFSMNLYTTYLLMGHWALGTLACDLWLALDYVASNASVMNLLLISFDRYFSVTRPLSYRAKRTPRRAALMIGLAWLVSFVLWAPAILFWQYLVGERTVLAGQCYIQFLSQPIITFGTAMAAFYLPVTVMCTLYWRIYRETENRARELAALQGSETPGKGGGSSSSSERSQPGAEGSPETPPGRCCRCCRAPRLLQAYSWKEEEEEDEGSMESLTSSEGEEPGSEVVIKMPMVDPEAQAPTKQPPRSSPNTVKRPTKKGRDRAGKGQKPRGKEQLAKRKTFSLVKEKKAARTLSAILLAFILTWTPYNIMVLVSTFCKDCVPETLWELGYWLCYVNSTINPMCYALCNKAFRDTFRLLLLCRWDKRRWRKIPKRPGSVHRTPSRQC
CHRM1 agonist = human M1 muscarinic receptor agonists, primary screen, Fluo-8 calcium fluorescence, CHO-K1 cells, HTS. 360,000 compounds, 0.33% hits. activation, % at 3 µM. AID 588814, 2011. CHO-K1 hM1, agonist mode; 0% DMSO, 100% acetylcholine EC100;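 active = activation above the run's mean compound activation plus 3 SD, cut at about 16% in these data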;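 note: peak over basal fluorescence ratio within a 140 s kinetic read after compound addition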
CHO-K1 Ca ag = counter-screen for M1 agonists: effect in parental CHO-K1 cells; activation, % at 3 µM; Fluo-8 calcium fluorescence; scaled to maximal ATP response, vehicle zero; 360,000 compounds, 0.48% hits; in the data active = activation above about 15%;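 note: untransfected CHO-K1 host cells lacking M1 receptor as counterscreen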
M1 PAM = human M1 muscarinic receptor positive allosteric modulators, primary screen, CHO-K1 cells, Fluo-8 calcium fluorescence, 1536-well. Muscarinic acetylcholine receptor M1 (Homo sapiens), P11229. CHO-K1 hM1, ACh EC20; 0% = ACh EC20, 100% = maximal ACh. activation, % at 3 µM. 360,000 compounds, 0.088% hits. AID 588819, 2011; in the data active = activation above about 19%, passing the limit was not always enough
CHO-K1 Ca antag = M1 antagonist counterscreen hit in parental CHO-K1 cells. ATP-induced calcium, Fluo-8 fluorescence. 360,000 compounds, 0.6% hits. AID 602250. inhibition, % at 3 µM;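 active = inhibition above a per-plate cutoff, the plate's mean sample inhibition plus 3 SD, cut at about 24% in these data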;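 note: 0% = DMSO plus EC80 ATP and 100% = DMSO alone without ATP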
CHO-K1 Ca PAM = nonselective calcium activators in parental CHO-K1 cells, primary screen, counter-screen for M1 PAM project, cell-based, Fluo-8 calcium fluorescence, full deck, 1536-well | AID 602247, 2012 | activation, % at 3 µM | 360,000 compounds, 0.02% hits | ATP EC20; 0% at ATP EC20, 100% at ATP max;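 active = activation above the run cutoff, the mean activation of all test compounds plus 3 SD, cut at about 40% in these data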;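 note: peak over basal fluorescence ratio in a 140 s read after ATP addition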
* marks the source's active call; other numbers are inactive results. Most compounds without a hit are left out; they make up all but 2.4% or so of the library.

For CC(CCC(=O)O)C1CC[C@@]2(C)C3C(=O)CC4C(C)(C)C(O)CC[C@]4(C)C3C(=O)C[C@]12C (some centres not stated) the results were M1 antag -25.0, CHRM1 agonist 0.5, CHO-K1 Ca ag 1.5, M1 PAM 23.9, CHO-K1 Ca antag -11.5 and CHO-K1 Ca PAM 26.3.
`CC(=O)N1CCc2c(sc(NC(=O)C3CCN(S(=O)(=O)c4cccs4)CC3)c2C(N)=O)C1` gave M1 antag -7.5, CHRM1 agonist -4.4, CHO-K1 Ca ag 1.2, M1 PAM 8.7, CHO-K1 Ca antag 6.4 and CHO-K1 Ca PAM -1.4.
O=C(Nc1ccc(OC(F)(F)F)cc1)Nc1cccc([N+](=O)[O-])c1 was read as M1 antag 33.6, CHRM1 agonist 1.7, CHO-K1 Ca ag 16.4*, M1 PAM -13.7, CHO-K1 Ca antag 23.3 and CHO-K1 Ca PAM -0.7.
COc1ccc(NC(=O)CCC(=O)c2cc(C)sc2C)cc1 was read as M1 antag -8.7, CHRM1 agonist -4.7, CHO-K1 Ca ag 0.0, M1 PAM 3.0, CHO-K1 Ca antag 8.8 and CHO-K1 Ca PAM 14.7.
Screening Cc1cccc(OCc2n(CC(=O)OC3CC(C)CCC3C(C)C)c3ccccc3[n+]2C)c1 (configuration not stated) returned M1 antag 38.4*, CHRM1 agonist -6.9, CHO-K1 Ca ag 8.8, M1 PAM -31.2, CHO-K1 Ca antag 13.5 and CHO-K1 Ca PAM 13.8.
For CCCCn1nnnc1C1(C)CCC(=O)N1CCCN1CCOCC1 (configuration not stated) the results were CHO-K1 Ca ag 2.3, CHO-K1 Ca antag -0.4 and CHO-K1 Ca PAM 2.8.
`Cc1ccc(C(O)(CCN2CCCCC2)c2ccccc2)cc1` (configuration not stated) gave M1 antag 100.5*, CHRM1 agonist -8.6, CHO-K1 Ca ag 0.5, M1 PAM -27.3, CHO-K1 Ca antag -7.8 and CHO-K1 Ca PAM 5.4.
COc1ccccc1S(=O)(=O)N(C)C[C@@H]1OCc2cnnn2CCCC(=O)N([C@@H](C)CO)C[C@@H]1C was read as M1 antag -9.0, CHRM1 agonist -5.2, CHO-K1 Ca ag 0.3, M1 PAM 2.2, CHO-K1 Ca antag 12.3 and CHO-K1 Ca PAM -1.4.
C[N+]1(CCCCSc2ccc(O)cc2)CCCCC1 was read as M1 antag 20.7, CHRM1 agonist -10.6, CHO-K1 Ca ag -0.1, M1 PAM -20.4, CHO-K1 Ca antag -8.6 and CHO-K1 Ca PAM -8.0.
For COc1ccc(CCNC(=O)C(=O)NCC2CCCN2S(=O)(=O)c2ccc(OC)cc2)cc1 (configuration not stated) the results were M1 antag 27.2*, CHRM1 agonist 1.0, CHO-K1 Ca ag 11.9, M1 PAM -11.4, CHO-K1 Ca antag 1.6 and CHO-K1 Ca PAM 0.2.
`COc1ccc(OC)c(NC(=O)c2cnc3n(c2=O)CCS3)c1` gave M1 antag -3.8, CHRM1 agonist -2.7, CHO-K1 Ca ag 0.0, M1 PAM 3.1, CHO-K1 Ca antag 26.3* and CHO-K1 Ca PAM -14.8.
`O=c1c2ccccc2c(-c2ccccc2)nn1Cc1c(Cl)cccc1Cl` gave M1 antag -5.5, CHRM1 agonist -0.8, CHO-K1 Ca ag 0.2, M1 PAM 2.0, CHO-K1 Ca antag -11.5 and CHO-K1 Ca PAM 19.0.
For Clc1ccc(SCCCN2CCCCC2)cc1 the results were M1 antag 33.3*, CHRM1 agonist -5.8, CHO-K1 Ca ag 0.7, M1 PAM -16.5, CHO-K1 Ca antag -10.7 and CHO-K1 Ca PAM -0.3.
`COc1ccc(C(=O)N2CCOCC2c2cc(C(=O)NCc3ccccc3)no2)cc1` (configuration not stated) gave M1 antag -6.7, CHRM1 agonist -3.0, CHO-K1 Ca ag 0.3, M1 PAM 4.8, CHO-K1 Ca antag 11.6 and CHO-K1 Ca PAM -3.0.
Screening O=C(Nc1nnc(SCc2ccc(F)cc2)s1)C1CC(=O)N(c2ccc3c(c2)OCCO3)C1 (configuration not stated) returned M1 antag 6.3, CHRM1 agonist -7.8, CHO-K1 Ca ag 1.7, M1 PAM -3.4, CHO-K1 Ca antag -11.4 and CHO-K1 Ca PAM 31.1.
`O=C1NC(=S)NC1=Cc1ccccc1O` gave M1 antag 5.5, CHRM1 agonist 18.7*, CHO-K1 Ca ag 17.4*, M1 PAM -7.9, CHO-K1 Ca antag 23.1 and CHO-K1 Ca PAM -16.7.
For CC(NC(=O)c1cccc(S(=O)(=O)N2CCN(Cc3ccccc3)CC2)c1)c1ccc(Cl)cc1 (configuration not stated) the results were M1 antag -6.0, CHRM1 agonist -3.8, CHO-K1 Ca ag 1.1, M1 PAM 6.1, CHO-K1 Ca antag 4.0 and CHO-K1 Ca PAM 10.7.
`CCN(C1CCCCC1)S(=O)(=O)c1ccc(S(=O)(=O)NCc2ccncc2)cc1` gave M1 antag 35.3*, CHRM1 agonist -1.0, CHO-K1 Ca ag 18.1*, M1 PAM -21.9, CHO-K1 Ca antag -14.8 and CHO-K1 Ca PAM -5.8.
COc1ccccc1NS(=O)(=O)c1cccc(-n2c(O)c(C=Nc3ccccc3C(=O)O)c3ccccc3c2=O)c1 was read as M1 antag 69.8*, CHRM1 agonist -4.8, CHO-K1 Ca ag -0.6, M1 PAM -1.5, CHO-K1 Ca antag -15.4 and CHO-K1 Ca PAM 17.3.
`Cn1c(=O)c2c(nc(SCCN3CCCCC3)n2Cc2ccc(Cl)cc2)n(C)c1=O` gave M1 antag 32.5*, CHRM1 agonist -6.8, CHO-K1 Ca ag 0.3, M1 PAM -26.0, CHO-K1 Ca antag -6.7 and CHO-K1 Ca PAM 11.4.
`Cc1cc(Cl)ccc1NC(=S)N1CCN(Cc2ccccc2)CC1` gave M1 antag 2.3, CHRM1 agonist 2.7, CHO-K1 Ca ag 0.6, M1 PAM 1.9, CHO-K1 Ca antag 2.2 and CHO-K1 Ca PAM 6.6.
Screening CCOC(=O)C1CCCN(C2CC(=O)N(c3cccc(C)c3)C2=O)C1 (configuration not stated) returned M1 antag 22.6, CHRM1 agonist 46.9*, CHO-K1 Ca ag 0.1, M1 PAM -22.9, CHO-K1 Ca antag 2.4 and CHO-K1 Ca PAM -2.1.
For COc1ccc(N2CCN(C(=O)c3ccc(C)c(Cl)c3)CC2)cc1 the results were M1 antag 4.2, CHRM1 agonist -3.8, CHO-K1 Ca ag -0.1, M1 PAM 6.5, CHO-K1 Ca antag 29.5* and CHO-K1 Ca PAM -2.6.
Screening O=C(CN1CCN(S(=O)(=O)c2ccc(Cl)cc2)CC1)c1ccc(O)c(O)c1 returned M1 antag -21.9, CHRM1 agonist -3.2, CHO-K1 Ca ag 1.7, M1 PAM 27.0*, CHO-K1 Ca antag -11.9 and CHO-K1 Ca PAM 0.7.
Screening CCOC(=O)C1CCCN(c2cc(C)nc3cc(-c4ccc(F)cc4)nn23)C1 (configuration not stated) returned M1 antag 24.4, CHRM1 agonist 45.9*, CHO-K1 Ca ag 0.2, M1 PAM -25.8, CHO-K1 Ca antag -21.6 and CHO-K1 Ca PAM 21.9.

High-throughput results (PubChem)
